Sampled rows, rich in hits. Any-hit rate of the full collection: about 19%.
DT40 TDP1 CPT: DT40-hTDP1 cell growth loss with CPT; chicken DT40 Tdp1-/-;hTDP1 cells + 20 nM CPT, ATP luminescence, 48 h; AID 686979; Potency, µM (titrated, usually from 46.2 µM), inactives show top-dose activity change, negative = growth inhibition, usual class: inhibitors; hit rate 12% among 420,000; also: nearly all actives have a fitted effect of over 55% in size
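Chicken DT40 Tdp1-/- cells stably complemented with human TDP1 were seeded at 400 cells/well in medium containing 20 nM camptothecin, exposed to pin-transferred compounds, and grown at 37 °C for at least 48 hr. Viability was read as ATP luminescence.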
HT1080NT lethal: kills 2HG-producing HT-1080-NT fibrosarcoma cells; Potency, µM (titrated, usually from 46.1 µM), for inactives: at the highest dose activity, negative = less viability, usual class: cytotoxic; hit rate 1.6% among 360,000; HT-1080-NT fibrosarcoma viability, CellTiter-Glo ATP luminescence, 48 h;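 also: NT is the 2HG producing partner of a matched IDH1 knockdown line; 0% = DMSO-treated cells and -100% = media-only wells without cells; nearly all actives have a fitted effect of over 55% in size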
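Compounds were tested in concentration-response format on HT-1080-NT cells for 48 hours at 37 degrees C. Cell viability came from CellTiter-Glo luminescence; curves were classified by r2, response magnitude and activity.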
DT40 TDP1 no CPT: qHTS for Inhibitors of human tyrosyl-DNA phosphodiesterase 1 (TDP1): qHTS in cells in absence of CPT. DT40 Tdp1-/- hTDP1 cells, no CPT, ATP luminescence, 48 h. Potency, µM (doses to about 46.2 µM), inactives show at the top dose activity change, negative = growth inhibition, usual class: inhibitors. hit rate 15% among 420,000. AID 686978, 2013; also: nearly all actives have a fitted effect of over 55% in size
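Cells were dispensed at 400 per well, compounds added by pin tool, plates incubated ≥48 hr at 37 °C, then CellTiter-Glo added for 30 min at room temperature before luminescence reading. Line: DT40 Tdp1-/- complemented with hTDP1; camptothecin omitted.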
KB-3-1 tox: KB-3-1 parental cell cytotoxicity | KB-3-1 viability, CellTiter-Glo ATP luminescence, 72 h | hit rate 1.4% among 400,000 | Potency, µM (series often up to 46.1 µM), most hits filed as cytotoxic; also: nearly all actives have a fitted effect of over 60% in size
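Cytotoxicity in the drug-sensitive parental line KB-3-1 was scored as loss of CellTiter-Glo luminescence following 72 h incubation with compound. Values come from curve fitting of normalized concentration-response data.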
KB-V1 MDR tox: KB-V1 MDR subline cytotoxicity | KB-V1 MDR cells viability, CellTiter-Glo, 72 h | Potency, µM (top dose mostly 46.1 µM), actives largely listed as cytotoxic | hit rate 3.4% among 400,000 | AID 1347076; also: nearly all actives have a fitted effect of over 60% in size
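KB-V1 MDR subline cells in DMEM (phenol-red free, 10% FBS) exposed to compounds in qHTS concentration series for 72 h at 37 degrees C. Viability read by CellTiter-Glo luminescence; concentration-effect curves fitted after normalization and correction.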
HT1080 IDH1KD tx: kills HT-1080 cells with IDH1 knockdown; Potency, µM (top dose mostly 46.1 µM), inactives show at the highest dose activity, negative = toxicity, most hits filed as cytotoxic; HT-1080 IDH1 knockdown viability, ATP luminescence, 48 h; hit rate 2% among 360,000;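 also: 0% = DMSO wells and -100% = cell-free medium wells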
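Assay cells: HT-1080 with IDH1 knockdown, 750 per well, RPMI/5% FBS. Exposure: 48 h at 37 °C following 2 h pre-incubation. Read: CellTiter-Glo luminescence; fitted concentration-response, curve class assigned.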
Active calls of the source: *; i = inactive; ? = inconclusive; . = not tested or not shown; [ ] = dose if it differs, or a comment. Calls follow the shape of the dose curve; as a rule, active = well fitted curve in the direction sought with a large enough effect; inconclusive = small, poorly fitted or top-dose-only effect, or another doubt; inactive = no such curve, though single readings can be large; an effect the other way counts as inactive or inconclusive. Unless noted, % is scaled to controls: 0 for no effect and ±100 for the full control effect; potency is read from the fitted curve at half-maximal effect.

SMILES | DT40 TDP1 CPT | HT1080NT lethal | DT40 TDP1 no CPT | KB-3-1 tox | KB-V1 MDR tox | HT1080 IDH1KD tx
C=CCn1c(=O)c(C(=O)NCc2ccc(Cl)cc2)c(O)c2ccccc21 | ? | -2% | 23µM* | ? | ? | -7%
C[C@@H]1CN=C2N(CCNC(=O)CCC3CCCCC3)[C@H](Cc3ccc(O)cc3)CN21 | 13µM* | -3% | 16µM* | i | i | 3%
Cc1cc(C)nc(NC(=O)/C=C/c2ccc3c(c2)OCO3)c1 | 4% | ? | ? | ? | ? | 4.6µM*
Cn1nc(C(F)(F)F)c(C#N)c1N1CCN(c2ccccc2)CC1 | ? | -18% | 15µM* | i | i | -1%
O=C(Nc1ccccc1)C1=C(O)CC(c2ccoc2)CC1=Nc1ccccc1 (configuration not stated) | ? | -13% | ? | i | i | 2%[9.24 µM]
O=C(c1ccc(CS(=O)c2cccc(Cl)c2)o1)N1CCN(C2CCCCC2)CC1 (configuration not stated) | -28% | 4% | -2% | i | i | -12%
Cc1ccc(C(=O)c2cc([N+](=O)[O-])ccc2N2CCCCC2)cc1C | 3.3µM* | 1.6µM* | 5.2µM* | 2.9µM* | 5.8µM* | 1.5µM*
CC1CCN(CC(O)Cn2c3ccccc3c3ccccc32)CC1 (configuration not stated) | -23% | -26% | ? | i | ? | -25%
CC(C)C[C@H]1CNC(=S)N1CC1CCN(CCC23CC4CC(CC(C4)C2)C3)CC1 | ? | 9% | 16µM* | ? | i | 1%
COc1ccc(OC)c(N(CC(=O)NC2CCCCCC2)S(=O)(=O)c2ccc(C)cc2)c1 | 23µM* | -1% | 23µM* | i | ? | 3%
C=CCn1c(C)c(/C=C/c2cc[n+](C)cc2)c2ccccc21 | 3.7µM* | -7% | 1.5µM* | 2.3µM* | i | ?
COc1ccc(NC(=O)COc2ccc(C(=O)NCc3cccnc3)cc2OC)cc1 | ? | -3% | ? | i | i | 14%
COc1ccc(C(=O)Nn2c(CC(C)C)nc3cc(Cl)ccc3c2=O)c(OC)c1 | ? | -6% | 21µM* | i | i | -7%
Clc1nc(-c2ccccc2)c2ccccc2n1 | 13% | -2% | -2% | i | ? | -4%
COc1cccc(-c2cc(C(=O)Nc3ccccc3)c3ccccc3n2)c1 | ? | -1% | 6.5µM* | i | ? | 9%
COc1ccc2c(-c3ccc(OCCN4CCOCC4)cc3)c(-c3ccccc3OC)sc2c1 | 21µM* | -18% | 21µM* | i | i | -18%
c1ccc(CN2CCC(N3CCN(Cc4ccc5c(c4)OCO5)CC3)CC2)cc1 | ? | 4% | 18µM* | i | ? | 7%
Cc1ccc(NC(=O)c2nc(-c3ccncc3)no2)c(Cl)c1 | -11% | . | -1% | i | i | .
CCCCN(C)C(=O)c1sc(=O)n(Cc2ccc(Cl)c(Cl)c2)c1C | ? | -3% | 21µM* | i | ? | -16%
COc1ccc(C(=O)COC(=O)C2COc3ccccc3O2)c(OC)c1 (configuration not stated) | ? | 9% | 2% | i | i | 12%
Cn1ncc(S(=O)(=O)Cc2ccccc2)c(Cl)c1=O | 1.5µM* | 7% | 3.3µM* | i | i | -13%
O=[N+]([O-])c1ccc(/C=C2\C=Cc3ccccc32)cc1 | 8.9µM* | . | ? | i | i | .
COc1ccc(OC)c(N2C(=O)CC(Cc3cc(C)cc(C)c3)C2=O)c1 (configuration not stated) | ? | ? | -9% | 6.5µM* | ? | ?
CC(C)C[C@H]1CNC(=S)N1CC1CCCN1C[C@H](Cc1ccccc1)N1C[C@H](Cc2ccc(O)cc2)N(CC2CCCCCC2)C1=S (some centres not stated) | ? | -21% | ? | ? | ? | ?
O=C(NCc1ccccc1)C(c1cccc2ccccc12)n1c(=O)c(-c2ccccc2)nc2ccccc21 (configuration not stated) | 13µM* | -19% | ? | i | i | -2%
SMILES | DT40 TDP1 CPT | HT1080NT lethal | DT40 TDP1 no CPT | KB-3-1 tox | KB-V1 MDR tox | HT1080 IDH1KD tx
O=C(N/N=C/c1cccs1)c1ccc2ccccc2c1 | 15µM* | ? | 21µM* | 21µM* | ? | -14%
Fc1ccc(-c2nnc(CN3CCN(c4ccccn4)CC3)o2)cc1 | -4% | . | -14% | i | i | .
CCc1ccc(S(=O)(=O)c2cn(C)c3cc(N4CCC(C)CC4)c(F)cc3c2=O)cc1 | 15µM* | . | 15µM* | i | i | .
COc1cc(CC(=O)Nc2nccs2)cc(OC)c1OC | -28% | -5% | -5% | i | i | -7%
COc1ccc(OCCNC(=O)c2ccc3nc(C)c(N(C)C(=O)CCc4ccccc4)n3c2)cc1 | 23µM* | -15% | ? | i | i | 0%
Cc1ccc(CNC(=O)CC2Oc3ccccc3NC2=O)cc1 (configuration not stated) | -1% | . | -17% | . | . | .
COc1ccc(-c2ccc3c(c2)c(C#Cc2ccsc2)c(-c2cc(OC)cc(OC)c2)n3C)cc1 | 0% | -6% | ? | i | ? | -1%
CCN1C(=O)[C@H]2[C@@H](c3ccc(C)cc3)N3C(=O)N(c4ccc(C)cc4)C(=O)[C@@]3(CC)[C@H]2C1=O | -6% | 2% | -16% | i | i | 23%
CCN(CC)C(=O)Cn1c(C)c(/C=C/c2cc[n+](C)cc2)c2ccccc21 | ? | 10% | ? | i | i | 1%
Cc1ccc(-n2[nH]c(C)c(C=Nc3ccc(S(=O)(=O)Nc4nc(C)cc(C)n4)cc3)c2=O)c(C)c1 | ? | -5% | -9% | i | i | -3%
COc1ccc(C(=O)N2CC(=O)Nc3ccc(C)cc3C2c2ccccc2)cc1OC (configuration not stated) | ? | . | ? | i | i | .
CN(C)c1ccc(-c2nc(N(C)C)c3ccccc3n2)cc1 | ? | . | 23µM* | . | . | .
C/C(=N/NC(=O)C(O)(c1ccccc1)c1ccccc1)c1ccc([N+](=O)[O-])o1 | 21µM* | -29% | 21µM* | ? | ? | ?
COc1ccccc1CN1CCC(n2nccc2NC(=O)CCCc2ccccc2)CC1 | 15µM* | -20% | ? | i | i | -21%
S=C(SSC(=S)N1CCOCC1)N1CCOCC1 | 0.046µM* | 1.2µM* | 0.026µM* | i | i | 0.73µM*
O=C1C=CC(=Nc2ccc3c(c2)Cc2ccccc2-3)O1 | 7% | 8% | 9% | i | i | -1%
Cc1ccc(C)c(N2CCN(C(=O)C3CCN(c4nc(-c5ccc(C(C)C)cc5)no4)CC3)CC2)c1 | ? | . | 10µM* | . | . | .
